Counter-ions that a name gives are not always drawn. ± gives the standard deviation of the averaged measurements. In all, about 1,300 compounds were measured (“normalised cell viability”: median about 1, lowest 2% from about 0.15 on). Shown is part of a subset that was picked to be rich in the lowest values.

The text below walks through data of the supplement of paper PMC6609913.

The subject of this test is V-C8 + BRCA2 (BRCA2-proficient hamster cells). Put plainly: normalised cell viability (fraction of plate median); higher = more viable cells (less toxic). Conditions: 5 µM. A digest of the protocol:
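Library drugs, held as 10 mM stocks in DMSO, were diluted to 5 μM in 100 μl medium and added to 96-well plates of V-C8 hamster cells, either lacking BRCA2 or with BRCA2 restored, 24 h after seeding. Plates ran for 3 days (screen 1) or 6 days (screen 2), alongside solvent-only wells. Viability came from a resazurin readout, median-plate normalised, as the mean of triplicate wells.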

Consider `Cc1c(Cl)cccc1Nc1ncccc1C(=O)O` [Clonixin Lysinate], for which the normalised cell viability (treatment time: 3 days) worked out at 0.938 ± 0.067 and the normalised cell viability (treatment time: 6 days) came to 0.983 ± 0.046.

As for `c1ccc2c(c1)CCCc1cc(NCCN3CCOCC3)nnc1-2`, the normalised cell viability (treatment time: 3 days) is 0.803 ± 0.038 and the normalised cell viability (treatment time: 6 days) came to 0.87 ± 0.091.

On to `CCC1(c2ccccc2)C(=O)NCNC1=O` [Primidone], for which the normalised cell viability (treatment time: 3 days) was 0.947 ± 0.13 and the normalised cell viability (treatment time: 6 days) was 0.951 ± 0.1.

Regarding `CC(C)NC(=N)NC(=N)Nc1ccc(Cl)cc1` [Proguanil hydrochloride], the normalised cell viability was 0.211 ± 0.013 (treatment time: 3 days) and 0.203 ± 0.015 (treatment time: 6 days).

On to `Nc1ccc(/N=N/c2ccccc2)c(N)n1` [Phenazopyridine hydrochloride], for which the normalised cell viability reads like this: (treatment time: 3 days) 1.02 ± 0.039; (treatment time: 6 days) 1.04 ± 0.035.

On to `Nc1ccn([C@@H]2CS[C@H](CO)O2)c(=O)n1` [Lamivudine], for which the normalised cell viability (treatment time: 3 days) turned out to be 0.335 ± 0.012 and the normalised cell viability (treatment time: 6 days) came out at 0.406 ± 0.023.

For `O=C1C(O)=C([C@H]2CC[C@H](c3ccc(Cl)cc3)CC2)C(=O)c2ccccc21` [Atovaquone], the normalised cell viability was 0.958 ± 0.012 (treatment time: 3 days) and 0.922 ± 0.04 (treatment time: 6 days).

On to `Nc1c2ccccc2nc2ccccc12` [Aminacrine], for which the normalised cell viability reads like this: (treatment time: 3 days) 0.139 ± 0.0043; (treatment time: 6 days) 0.156 ± 0.024.

For the molecule `CC(C)(C)c1ccc(C(O)CCCN2CCC(C(O)(c3ccccc3)c3ccccc3)CC2)cc1` (stereo not drawn) [Terfenadine], the normalised cell viability was found to be 0.118 ± 0.0067 (treatment time: 3 days) and 0.103 ± 0.0052 (treatment time: 6 days).

In the case of `COc1ccc2[nH]cc(CCNC(C)=O)c2c1` [Melatonin], the normalised cell viability stood at 1.22 ± 0.097 (treatment time: 3 days) and 0.928 ± 0.048 (treatment time: 6 days).

Regarding `COC(=O)Nc1nc2cc(Sc3ccccc3)ccc2[nH]1` [Fenbendazole], the normalised cell viability (treatment time: 3 days) amounted to 0.183 ± 0.0078 and the normalised cell viability (treatment time: 6 days) was determined as 0.179 ± 0.017.

For `CN1CCC(OC(c2ccccc2)c2ccccc2)CC1` [Diphenylpyraline hydrochloride], the normalised cell viability is, setting by setting: (treatment time: 3 days) 0.976 ± 0.11; (treatment time: 6 days) 1.04 ± 0.037.

Regarding `CCCOc1ccc2[nH]c(NC(=O)OC)nc2c1` [Oxibendazol], the normalised cell viability stood at 0.18 ± 0.0021 (treatment time: 3 days) and 0.194 ± 0.0035 (treatment time: 6 days).

Regarding `COC(=O)Nc1nc2cc([S+]([O-])c3ccccc3)ccc2[nH]1` (stereo unspecified) [Oxfendazol], the normalised cell viability was 0.74 ± 0.055 (treatment time: 3 days) and 0.827 ± 0.05 (treatment time: 6 days).

`O=C(Nc1ccc([N+](=O)[O-])cc1Cl)c1cc(Cl)ccc1O` [Niclosamide]: the normalised cell viability stood at 0.139 ± 0.0082 (treatment time: 3 days) and 0.127 ± 0.0065 (treatment time: 6 days).

As to `CC(=O)N(CC(O)CN(C(C)=O)c1c(I)c(C(=O)NCC(O)CO)c(I)c(C(=O)NCC(O)CO)c1I)c1c(I)c(C(=O)NCC(O)CO)c(I)c(C(=O)NCC(O)CO)c1I` (stereo unspecified) [Iodixanol], the normalised cell viability reads like this: (treatment time: 3 days) 0.975 ± 0.053; (treatment time: 6 days) 1 ± 0.059.

As to `COc1ccc(C(=O)CC(=O)c2ccc(C(C)(C)C)cc2)cc1` [Avobenzone], the normalised cell viability (treatment time: 3 days) was 1.02 ± 0.057 and the normalised cell viability (treatment time: 6 days) amounted to 1.04 ± 0.12.

Regarding `O=C(O)CCc1nc(-c2ccccc2)c(-c2ccccc2)o1` [Oxaprozin], the normalised cell viability (treatment time: 3 days) turned out to be 1.06 ± 0.11 and the normalised cell viability (treatment time: 6 days) stood at 1.12 ± 0.078.

Turning to `CN[C@H](CC(C)C)C(=O)N[C@H]1C(=O)N[C@@H](CC(N)=O)C(=O)N[C@H]2C(=O)N[C@H]3C(=O)N[C@H](C(=O)N[C@H](C(=O)O)c4cc(O)cc(O)c4-c4cc3ccc4O)[C@H](O)c3ccc(c(Cl)c3)Oc3cc2cc(c3O[C@@H]2O[C@H](CO)[C@@H](O)[C@H](O)[C@H]2O[C@H]2C[C@](C)(N)[C@H](O)[C@H](C)O2)Oc2ccc(cc2Cl)[C@H]1O` [Vancomycin hydrochloride], the normalised cell viability (treatment time: 3 days) was 0.177 ± 0.0067 and the normalised cell viability (treatment time: 6 days) came out at 0.17 ± 0.018.

With `CC/C(=C(\c1ccccc1)c1ccc(OCCN(C)C)cc1)c1ccccc1` [Tamoxifen citrate], the normalised cell viability reads like this: (treatment time: 3 days) 0.878 ± 0.054; (treatment time: 6 days) 0.88 ± 0.021.

With `Cc1cc(=O)n(-c2ccccc2)n1C` [Antipyrine], the normalised cell viability reads like this: (treatment time: 3 days) 0.997 ± 0.038; (treatment time: 6 days) 1.02 ± 0.046.

Take `CC(=O)Nc1c(I)c(NC(C)=O)c(I)c(C(=O)O)c1I` [Diatrizoic acid dihydrate]: the normalised cell viability worked out at 0.996 ± 0.035 (treatment time: 3 days) and 1.05 ± 0.077 (treatment time: 6 days).

Regarding `COc1ccc(C2CNC(=O)C2)cc1OC1CCCC1` (stereo unspecified) [Rolipram], the normalised cell viability amounted to 0.985 ± 0.037 (treatment time: 3 days) and 1.15 ± 0.22 (treatment time: 6 days).

Turning to `C[C@@H](O)[C@H]1C(=O)N2C(C(=O)O)=C(S[C@@H]3CN[C@H](C(=O)N(C)C)C3)[C@H](C)[C@H]12` [Meropenem], the normalised cell viability (treatment time: 3 days) was found to be 1.02 ± 0.037 and the normalised cell viability (treatment time: 6 days) came to 1.04 ± 0.053.

`O=C(NCCO[N+](=O)[O-])c1cccnc1` [Nicorandil]: the normalised cell viability is, setting by setting: (treatment time: 3 days) 1.11 ± 0.072; (treatment time: 6 days) 1.11 ± 0.13.

As for `CC(=O)OC[C@H]1O[C@@H]([S-])[C@H](OC(C)=O)[C@@H](OC(C)=O)[C@@H]1OC(C)=O.CCP(CC)CC.[Au+]` [Auranofin], the normalised cell viability came out at 0.126 ± 0.0085 (treatment time: 3 days) and 0.128 ± 0.012 (treatment time: 6 days).

Turning to `c1ccc(-c2ccc(C(c3ccccc3)n3ccnc3)cc2)cc1` (stereo unspecified) [Bifonazole], the normalised cell viability reads like this: (treatment time: 3 days) 0.951 ± 0.042; (treatment time: 6 days) 0.914 ± 0.066.

As for `CC(C)(C)NCC(O)c1cc(O)cc(O)c1` (stereo unspecified) [Terbutaline hemisulfate], the normalised cell viability was 0.45 ± 0.037 (treatment time: 3 days) and 0.5206 ± 0.0045 (treatment time: 6 days).

With `CC1CC(OC(=O)c2ccccc2O)CC(C)(C)C1` (stereo unspecified) [Homosalate], the normalised cell viability was 1.03 ± 0.04 (treatment time: 3 days) and 1.02 ± 0.074 (treatment time: 6 days).

For `Cc1cc(/C=C/c2ccc3cc(N(C)C)ccc3[n+]2C)c(C)n1-c1ccccc1` [Pyrvinium pamoate], the normalised cell viability turned out to be 0.144 ± 0.0086 (treatment time: 3 days) and 0.171 ± 0.014 (treatment time: 6 days).

Regarding `COC(=O)Nc1nc2ccc(SC(C)C)cc2[nH]1` [Methiazole], the normalised cell viability (treatment time: 3 days) is 0.231 ± 0.016 and the normalised cell viability (treatment time: 6 days) came to 0.245 ± 0.017.

As for `CN(N=O)C(=O)N[C@@H](C=O)[C@@H](O)[C@H](O)[C@H](O)CO` [Streptozotocin], the normalised cell viability by setting is: (treatment time: 3 days) 1.07 ± 0.073; (treatment time: 6 days) 1.06 ± 0.053.

With `CN(Cc1ccc(C(C)(C)C)cc1)Cc1cccc2ccccc12` [Butenafine Hydrochloride], the normalised cell viability (treatment time: 3 days) worked out at 1.06 ± 0.05 and the normalised cell viability (treatment time: 6 days) was found to be 0.982 ± 0.048.
